This is a sample that favours compounds with a hit; in the whole collection about 1.7% have one here.
Smad3 FoxH1 inh – inhibitors of human Smad3 transcription factor binding; P84022; TR-FRET Smad3/Dy647-FoxH1 peptide binding, europium anti-His; inhibition, % at 25 µM; hit rate 0.29% among 88,000;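 active = compounds that reduce the energy-transfer binding signal between the protein and its labelled peptide by more than half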;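 note: 0% = Smad3 plus labelled peptide maximal FRET and 100% = peptide-only background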
Target sequence (P84022 whole entry, looked up): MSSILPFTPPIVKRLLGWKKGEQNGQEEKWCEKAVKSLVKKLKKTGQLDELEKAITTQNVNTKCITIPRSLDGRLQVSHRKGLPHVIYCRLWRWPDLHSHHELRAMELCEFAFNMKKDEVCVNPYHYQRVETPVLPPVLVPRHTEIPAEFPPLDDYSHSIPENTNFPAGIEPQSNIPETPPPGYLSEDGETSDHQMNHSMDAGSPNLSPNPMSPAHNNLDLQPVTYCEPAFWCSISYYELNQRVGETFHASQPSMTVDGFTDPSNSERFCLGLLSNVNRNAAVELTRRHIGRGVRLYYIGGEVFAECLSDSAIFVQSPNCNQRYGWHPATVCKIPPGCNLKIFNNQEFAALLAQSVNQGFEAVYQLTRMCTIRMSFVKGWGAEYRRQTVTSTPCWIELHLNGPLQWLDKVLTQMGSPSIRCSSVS
MT1-MMP txn act – MT1-MMP promoter transcription activation; activation factor at 10 µM; hit rate 0.16% among 86,000; HT1080 MT1-MMP promoter luciferase reporter, luminescence, overnight; stronger effect = higher value;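 active = activation factor of at least 2 for MT1-MMP transcription at 10 µM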
Measles CPE – protection of cells from measles virus; AID 841; Measles virus-infected cells, CPE protection, absorbance; protection (pct of control), % at 4 µM; hit rate 1.5% among 140,000; in the data active = protection mostly above about 24%, no sharp cut-off; inactive = mostly below about 26%
Starred values were filed as active, the others as inactive; x = no result given; + = active, no number.

SMILES	Smad3 FoxH1 inh	MT1-MMP txn act	Measles CPE
COc1ccc(NC(=S)N(CCCN2CCN(C)CC2)Cc2cccs2)cc1	x	x	23
C[C@@]1(CCOCc2ccccc2)NC(=O)NC1=O	-11	x	x
C/C(=N\NC(=O)CSCc1ccc([N+](=O)[O-])cc1)c1cccc(Br)c1	x	x	35*
CCC(C)(C)NC(=O)c1cc([N+](=O)[O-])ccc1N1CCOCC1	x	x	24
CCOC(=O)c1[nH]c2ccccc2c1NC(=O)CC(C)C	x	1.2	x
O=C(O)CSc1nnc(Cn2nnc3ccccc32)n1CCc1ccccc1	6	1	28*
NS(=O)(=O)C1=C(Cl)CC2=NC(CCC(=O)O)=NS(=O)(O)=C2C1	16	x	x
CCCCn1nc2cc(C(=O)NCc3ccc(C(F)(F)F)cc3C(F)(F)F)ccc2c1OCC	x	x	+
CCCn1c(SCC(=O)N2c3ccccc3Sc3ccccc32)nc2ccccc21	x	x	33*
COc1cc(C)c(/C=C(\C#N)C(=O)Nc2cccc(C)c2)cc1C(C)C	x	x	37
NC(=O)C1(N2CCCCC2)CCN(C(=S)Nc2cccc(Cl)c2)CC1	x	x	13
N#CC(C(=O)NCCc1ccccc1)c1nc2ccccc2nc1N1CCOCC1 (stereo not given)	6	1	19
COC(=O)c1ccc(C(/C=C/[C@@H](C)CO)NC(=O)OCc2ccccc2)cc1 (stereo not given in full)	x	1.2	x
COC(=O)c1nc(NC(=O)C(C)(C)C)n[nH]1	x	x	36*
CCS(=O)(=O)c1ccc2oc(SCC(=O)NC34CC5CC(CC(C5)C3)C4)nc2c1	4	1	24
Cc1ccc(-n2nnnc2/C=C\Nc2cc(C)on2)cc1	x	x	2
C=C(N(C)C)[C@]1(C)C[C@H]1[C@H](NC(=O)CNC(=O)OCc1ccccc1)c1ccccc1	x	1.2	x
CCOC(=O)c1c(-c2ccc(C)cc2)csc1NC1=NS(=O)(=O)c2ccccc21	x	x	13
CC(=O)c1ccc2c(c1)C1C=CCC1C(c1ccc(S(=O)(=O)N3CCOCC3)cc1)N2 (stereo not given)	x	x	90*
O=C(CN1CCCCC1)Nc1ccccc1	1	1	30*
CSc1ncnc2c1ncn2CC(=O)[C@@H]1CC[C@@H]2[C@H]3CCC4=CC(=O)CC[C@@]4(C)[C@@H]3CC[C@]21C	15	x	x
Nc1[nH]c(=O)nc2c1ncn2[C@H]1O[C@H](CO)[C@@H](O)[C@@H]1O	-6	x	x
Nc1ccc(-c2cnc(-c3ccc(N)cc3)nc2)cc1	3	0.6	69*
Cc1ccc(-c2csc(NC(=O)COC(=O)c3cccc(S(=O)(=O)N4CCOCC4)c3)n2)cc1	1	1.7	28*
Cc1cccc(N(CC(=O)NC2CCCC2)C(=O)CCCC(=O)Nc2ccccn2)c1	2	x	5
SMILES	Smad3 FoxH1 inh	MT1-MMP txn act	Measles CPE
CC(C)NS(=O)(=O)c1ccc(NC(=S)NC(=O)c2ccc(-c3ccccc3)cc2)cc1	x	x	44*
c1ccc2c(c1)oc1c(NCC3CCCO3)ncnc12 (stereo not given)	-1	1.5	3
CCc1cc(C(=O)OC)c(NC(=O)CC2NCCNC2=O)s1 (stereo not given)	3	1	1
COc1ccc(NC(=O)Cc2ccccc2)cc1	3	1.4	6
O=C(Cn1nnc(-c2ccccc2F)n1)Nc1ccc(S(=O)(=O)NC2CCCC2)cc1	0	1	35*
O=C(Nc1nc2c(s1)CCCC2)c1cccs1	5	0.7	6
COc1ccc(N2CCN(C(=O)c3ccc(NS(=O)(=O)c4cccc(F)c4)cc3)CC2)cc1	0	1.2	19*
CCCCCCc1ccc(-c2ncc(N)cn2)cc1	0	0	8
C[C@]12CCC(=O)C=C1CC[C@H]1[C@H]2C(=O)C[C@]2(C)C(CC(=O)O)=CC[C@@H]12	5	x	x
N#C/C(=C(/O)CN1CCN(c2ccccc2F)CC1)c1nc(-c2ccc(Cl)cc2)cs1	x	x	5
C[C@@H](C(=O)Nc1ccc2ccccc2c1)[C@@H]1C[C@@]1(C)[C@@H](NS(=O)(=O)c1ccc(-c2ccccc2)cc1)c1ccccc1	x	1.2	x
CCCSc1nnc(NC(=O)Nc2ccccc2)s1	1	1.1	3
CCN(CC)S(=O)(=O)c1ccc(Oc2ccccc2)cc1	12	1.2	7
Cc1ccc(NC2(c3nnnn3-c3c(C)cccc3C)CCCCC2)cc1	x	x	5
O=S(=O)(NCCCc1ccccc1)c1ccccc1	x	x	35*
COc1ccc(CCNC(=O)CN2C(=O)C3(OCCCO3)c3ccccc32)cc1OC	-8	1.1	8
Cc1ccc(C(=O)N/N=c2\sc3ccccc3n2C)cc1	x	x	27
CNS(=O)(=O)c1cc(NC(C)=O)c(C)cc1C	x	x	8
C[C@@]1(C(NS(=O)(=O)c2cccc3cccnc23)c2ccc(-c3ccccc3)cc2)C[C@H]1C1CCCCC1 (stereo not given in full)	x	1.2	x
CCCCCCN(C(=O)CCCCCN1C(=O)NC(c2ccc(-c3ccccc3)cc2)C(C(=O)OCc2ccccc2)=C1C)C(C(=O)NCCCC)c1ccc(OCC(=O)O)c(C(=O)O)c1 (stereo not given)	x	1.1	x
Cc1ccc(NC(=O)C2CCCN(S(=O)(=O)c3cnc[nH]3)C2)c(Br)c1 (stereo not given)	7	1.2	29*
COc1ccc(OC)c(-n2c(=O)c3ccccc3c3ccccc3c2=O)c1	x	x	6
COc1ccc(/C(=C/c2ccc(OC(F)F)c(OC)c2)C(=O)O)cc1OC	x	x	60*
CN(C)c1ccc(/C=C/c2cc[n+]([O-])cc2)cc1	1	1.7	25
COC(=O)C1=C(CCc2ccccc2)NC(=O)NC1c1cccc([N+](=O)[O-])c1 (stereo not given)	x	1.1	x
SMILES	Smad3 FoxH1 inh	MT1-MMP txn act	Measles CPE
COc1ccc(C(C)=O)cc1CSCCC#N	-12	1.1	15
Cc1ccc(S(=O)(=O)N[C@H](CN)C(=O)O)cc1	-3	x	x
CCCOc1ccc(C(C)=O)cc1CSCCC#N	12	1.1	40*
CCN1CCN(Cc2c(OC)ccc3ccccc23)CC1	-10	1.1	4
O=C(O)C/C(=C/c1ccccc1)C(=O)O	-6	x	x
N#Cc1c(Nc2ccccc2)c(C=NCCN2CCOCC2)c[nH]c1=O	-6	1.2	3
COCc1nnc(NC(=O)CSc2ccccc2)s1	5	1.3	4
CCc1ccc(CCC(=O)O)nc1	-8	x	x
O=C(NCc1ccccc1)c1cccc(Br)n1	x	x	44*
O=c1[nH]c2ccc(Br)cc2c(-c2ccccc2)c1N1CCOCC1	6	1.1	56*
O=S(=O)(NCc1ccccc1)c1cccc2cccnc12	20	1.1	43*
O=C(N/N=C/c1ccco1)C1COc2ccccc2O1 (stereo not given)	x	x	10
C=CCn1c(SCC(=O)N2CCN(C(=O)c3ccco3)CC2)nc2sc(CC)cc2c1=O	3	1.1	13
CCCn1c(SCC(=O)O)nc2ccccc21	5	1.1	16
O=C(COc1ccc2ccccc2c1)NNC(=O)Cc1ccccc1	x	x	15
CCn1c(=O)n(CC)c2cc([N+](=O)[O-])ccc21	x	x	2
CC1CN(CC(O)COC(c2ccccc2)c2ccccc2)CC(C)O1 (stereo not given)	x	x	31*
Cc1nnc(SCC(=O)Nc2nc(C(C)(C)C)cs2)s1	8	x	54*
Cc1ccc(S(=O)(=O)NC(C)(C)CSc2ccccn2)cc1	x	x	9

High-throughput results (PubChem BioAssay)
